“And” between values parts separate entries of the source, which are not always exact repeats. Identical values can stand only once. Records with an inconclusive call do not appear. Entries that show only a call come without a potency. The source made the active and inactive calls. Calls come from the whole dose curve; as a rule, active = well fitted curve in the direction sought with a large enough effect; inconclusive = small, poorly fitted or top-dose-only effect, or another doubt; inactive = no such curve, though single readings can be large; an effect the other way counts as inactive or inconclusive.
Columns and labels:
[1] = Quantitative highthroughput screen to assess conditional lethalithy of NOMO1 cells grown in RPMI1640 with untreated serum (RPMI+s) (AID 1963876); note: nearly all actives have a fitted effect of over 35% in size
In short: (§1)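 Each medium arm—HPLM with 10% dialyzed FBS, or RPMI1640 with 5 mM glucose and 10% untreated or dialyzed FBS—was screened against an 11-point, 3-fold compound titration for 48 h at 37 °C, with CellTiter-Glo luminescence as endpoint.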

[2] = Quantitative highthroughput screen to assess conditional lethalithy of NOMO1 cells grown in RPMI1640 with dialyzed fetal bovine serum (RPMI+ds) (AID 1963877); note: nearly all actives have a fitted effect of over 30% in size; for viability: series mostly up to about 46 µM
In short: as §1

[3] = Quantitative highthroughput screen to assess conditional lethalithy of NOMO1 cells grown in Human Plasma-Like Medium with dialyzed fetal bovine serum (HPLM+ds) (AID 1963878); note: nearly all actives have a fitted effect of over 35% in size
In short: as §1

[4] = Quantitative highthroughput screen to assess conditional lethalithy of P12 Ichikawa cells grown in Human Plasma-Like Medium with dialyzed fetal bovine serum (HPLM+ds) (AID 1963879); conditions: Potency: viability; note: nearly all actives have a fitted effect of over 35% in size; for viability: series mostly up to about 46 µM
In short: as §1

[5] = Quantitative highthroughput screen to assess conditional lethalithy of P12 Ichikawa cells grown in RPMI1640 with untreated serum (RPMI+s) (AID 1963881); conditions: Potency: viability; note: nearly all actives have a fitted effect of over 35% in size; for viability: series mostly up to about 46 µM
In short: as §1

[6] = Quantitative highthroughput screen to assess conditional lethalithy of SEM cells grown in Human Plasma-Like Medium with dialyzed fetal bovine serum (HPLM+ds) (AID 1963882); note: nearly all actives have a fitted effect of over 35% in size; for viability: series mostly up to about 46 µM
In short: as §1

[7] = Quantitative highthroughput screen to assess conditional lethalithy of SEM cells grown in RPMI1640 with unreated serum (RPMI+s) (AID 1963883); note: nearly all actives have a fitted effect of over 35% in size
In short: as §1

[8] = Quantitative highthroughput screen to assess conditional lethalithy of P12 Ichikawa cells grown in RPMI1640 with dialyzed fetal bovine serum (RPMI+ds) (AID 1963880); conditions: Potency: P12-Ichikawa viability; note: nearly all actives have a fitted effect of over 35% in size
In short: as §1

[9] = Quantitative highthroughput screen to assess conditional lethalithy of SEM cells grown in RPMI1640 with dialyzed fetal bovine serum (RPMI+ds) (AID 1963884); note: nearly all actives have a fitted effect of over 35% in size; for viability: series mostly up to about 46 µM
In short: as §1

[10] = Cellular viability qHTS for adrenocortical cancer (ACC) cell line SW-13 (AID 1963989); conditions: SW-13 ACC cells viability, CellTiter-Glo, 48 h; activity (max response): stronger effect = lower value; note: nearly all actives have a fitted effect of over 65% in size;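 for activity (max response): cells grown in serum-free medium with ITS supplement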
In short: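 Luminescent ATP read-out (CellTiter-Glo, 20 min at room temperature) measured metabolically competent SW-13 cells after 48 h compound treatment. Final concentrations spanned up to 46 uM; bortezomib served as positive control.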

[11] = Cellular viability qHTS for adrenocortical cancer (ACC) cell line NCI-H295R (AID 1963990); note: nearly all actives have a fitted effect of over 60% in size
In short: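 IC50 and maximal efficacy derive from four-parameter logistic modelling of titration curves, with reads scaled between DMSO-only wells (0%) and doxorubicin hydrochloride (100% inhibition). Compounds spanned up to 46 uM over 48 h.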
Potency is the fitted concentration of half-maximal effect.

Row | Structure (SMILES) | Potency [1] | Potency [2] | Potency [3] | Potency [4] | Potency [5] | Potency [6] | Potency [7] | Potency [8] | Potency [9] | activity (max response) [10] | Potency [11] | Potency [10]
1 | CC(=O)N[C@@H]1[C@H](O[C@@H]2c3ccc(c(Cl)c3)Oc3cc4cc(c3O[C@H]3O[C@H](CO)[C@@H](O)[C@H](O)[C@H]3NC(=O)CCCCCCCC(C)C)Oc3ccc(cc3Cl)C[C@H]3NC(=O)[C@H](N)c5ccc(O)c(c5)Oc5cc(O)cc(c5)[C@H](NC3=O)C(=O)N[C@H]4C(=O)N[C@H]3C(=O)N[C@@H]2C(=O)N[C@@H](C(=O)O)c2cc(O)cc(O[C@H]4O[C@H](CO)[C@@H](O)[C@H](O)[C@H]4O)c2-c2cc3ccc2O)O[C@H](CO)[C@@H](O)[C@@H]1O | inactive | inactive | inactive | inactive | inactive | inactive | inactive | – | – | – | – | –
2 | NC[C@H]1O[C@H](O[C@H]2[C@@H](O)[C@@H](O[C@H]3O[C@H](CO)[C@@H](O)[C@H](N)[C@@H]3O)[C@H](N)C[C@@H]2N)[C@H](N)C[C@H]1O | inactive | inactive | inactive | inactive | – | inactive | inactive | inactive | inactive | – | – | –
3 | C#CCN(C)CC1=Cc2ccccc2Oc2ccccc21 | inactive | inactive | inactive | inactive | inactive | – | – | inactive | – | 0.599% (inactive) | inactive | –
4 | Cc1oncc1C(=O)Nc1ccc(C(F)(F)F)cc1 | inactive | inactive | inactive | inactive | inactive | inactive | inactive | – | – | -12.3% (inactive) and -17.5% (inactive) | – | –
5 | NS(=O)(=O)c1cc(C(=O)O)c(NCc2ccco2)cc1Cl | inactive | inactive | inactive | inactive | inactive | – | – | inactive | – | -1.8% (inactive) | inactive | –
6 | NS(=O)(=O)c1ccc(NC2=CC(=O)c3ccccc3C2=O)cc1 | inactive | inactive | inactive | inactive | inactive | – | – | inactive | – | -24.7% (inactive) | – | –
7 | C[C@H](NC(=O)c1sccc1OCc1ccc(Cl)cc1)c1ccccc1 | inactive | inactive | inactive | inactive | inactive | – | – | inactive | – | – | 28.2 µM (active) | 25.1 µM (active)
8 | CCOC(=O)C1=C(C)NC(=S)NC1c1cccc(O)c1 (centres undefined) | 0.148 µM (active) | 0.264 µM (active) | 0.235 µM (active) | 0.187 µM (active) | – | 0.0743 µM (active) | 0.132 µM (active) | 0.296 µM (active) | 0.166 µM (active) | – | – | –
9 | O=[N+]([O-])c1ccc(Nc2ccccc2-c2ccccc2)c2nonc12 | inactive | inactive | inactive | inactive | inactive | – | – | inactive | – | – | 11.2 µM (active) | 8.91 µM (active)
10 | O=C(O)[C@H]1O[C@H](Oc2cc3oc(-c4ccccc4)cc(=O)c3c(O)c2O)[C@H](O)[C@@H](O)[C@H]1O | inactive | inactive | inactive | inactive | 18.7 µM (active) | 18.7 µM (active) | 18.7 µM (active) | – | – | – | – | –
11 | COc1cc(C)c(C=CC(C)=CC=CC(C)=CC(=O)O)c(C)c1C | inactive | inactive | inactive | inactive | – | – | – | inactive | inactive | – | – | –
12 | Cc1cc(SCc2sc(-c3ccc(C(F)(F)F)cc3)nc2C)ccc1OCC(=O)O | inactive | inactive | inactive | inactive | – | – | – | inactive | – | – | inactive | –
13 | O=C(O)C(=O)Nc1cccc(C2=NN=N[N]2)c1 | inactive | inactive | inactive | inactive | inactive | inactive | inactive | – | – | – | – | –
14 | CCN(CC)CCOc1ccc(C(=C(Cl)c2ccccc2)c2ccccc2)cc1 | inactive | inactive | inactive | inactive | – | inactive | inactive | 20.9 µM (active) | inactive | – | – | –
15 | Cc1ccc(/C=N/NC(=O)c2ccccc2Oc2ccccc2)o1 | inactive | inactive | inactive | inactive | – | inactive | inactive | inactive | – | -16.3% (inactive) | – | –
16 | O=C(c1ccc(F)c(F)c1Nc1ccc(I)cc1F)N1CC(O)([C@H]2CCCCN2)C1 | 0.743 µM (active) | 0.743 µM (active) | 0.526 µM (active) | 8.33 µM (active) | 8.33 µM (active) | inactive | – | – | – | – | – | –
17 | CS(=O)(=O)c1ccc(Oc2cc(F)cc(C#N)c2)c2c1[C@H](O)C(F)(F)C2 | inactive | inactive | inactive | inactive | inactive | – | – | inactive | – | 10.8% (inactive) | inactive | –
18 | Cc1cccc(N(C)C(=S)Oc2ccc3ccccc3c2)c1 | inactive | inactive | inactive | inactive | – | inactive | inactive | – | inactive | 2.38% (inactive) | inactive | –
19 | CC1(O)CC(c2nc(-c3ccc4ccc(-c5ccccc5)nc4c3)c3c(N)nccn23)C1 (centres undefined) | 3.72 µM (active) | 3.72 µM (active) | 2.35 µM (active) | – | 4.69 µM (active) | 2.35 µM (active) | 1.18 µM (active) | 5.9 µM (active) | 2.35 µM (active) | -21% (inactive) | – | –
